The campaign covered roughly 5,500 compounds. About 2,000 (36%) were called active. Inconclusive results (about 18%) are left out. Rule as the data show it: active = normalized growth mostly below about 0.91 (no sharp cut-off); inconclusive = no clear call, values can overlap the other calls; inactive = mostly above about 0.92. This is one part of the list.
Experiment: chemical genetic growth profiling, strain panel (AID 1159580);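 also: tested at 20 µM; growth read once vehicle control cultures reached saturation at 30 °C; 1 = growth at the plate median or of vehicle wells; lower values mean less growth of the strain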
Details: growth OD

Measured: normalized growth

O=C(OC1Cc2c(O)cc(O)cc2OC1c1cc(O)c(O)c(O)c1-c1c(C2Oc3cc(O)cc(O)c3CC2OC(=O)c2cc(O)c(O)c(O)c2)cc(O)c(O)c1O)c1cc(O)c(O)c(O)c1 (stereo not given)
active: S. cerevisiae deletion strains, locus YLR262C, strain YPT6 (second series), active compounds read low 0.766 | S. cerevisiae deletion strains, locus YLR357W, strain rsc2, active compounds read low 0.807 | S. cerevisiae deletion strains, locus YMR058W, strain fet3, active compounds read low 0.338 | S. cerevisiae deletion strains, locus YMR231W, strain pep5, active compounds read low 0.762 | S. cerevisiae deletion strains, locus YNL209W, strain ssb2, active compounds read low 0.735 | S. cerevisiae deletion strains, locus YOR106W, strain vam3, active compounds read low 0.648 | S. cerevisiae deletion strains, locus YPL051W, strain arl3, active compounds read low 0.82
inactive: S. cerevisiae deletion strains, locus YJL187C, strain SWE1 (second series), active compounds read low 1.01 | S. cerevisiae deletion strains, locus YJR043C, strain POL32, active compounds read low 1.06 | S. cerevisiae deletion strains, locus YKL009W, strain mrt4, active compounds read low 0.953 | S. cerevisiae deletion strains, locus YKL068W, active compounds read low 1 | S. cerevisiae deletion strains, locus YKL085W, strain MDH1 (second series), active compounds read low 0.991 | S. cerevisiae deletion strains, locus YKL085W, strain MDH1, active compounds read low 0.991 | S. cerevisiae deletion strains, locus YKL160W, strain elf1, active compounds read low 1 | S. cerevisiae deletion strains, locus YKL190W, strain CNB1, active compounds read low 1 | S. cerevisiae deletion strains, locus YKR001C, strain vps1, active compounds read low 0.961 | S. cerevisiae deletion strains, locus YKR026C, strain gcn3, active compounds read low 1.02 | S. cerevisiae deletion strains, locus YKR091W, strain srl3, active compounds read low 1.02 | S. cerevisiae deletion strains, locus YLL001W, strain dnm1, active compounds read low 1.02 | S. cerevisiae deletion strains, locus YLL026W, active compounds read low 1.02 | S. cerevisiae deletion strains, locus YLL041C, strain sdh2, active compounds read low 1 | S. cerevisiae deletion strains, locus YLR027C, strain aat2, active compounds read low 1.01 | S. cerevisiae deletion strains, locus YLR039C, strain RIC1, active compounds read low 1.04 | S. cerevisiae deletion strains, locus YLR058C, strain SHM2, active compounds read low 1.01 | S. cerevisiae deletion strains, locus YLR102C, strain apc9, active compounds read low 0.988 | S. cerevisiae deletion strains, locus YLR221C, strain rsa3, active compounds read low 0.995 | S. cerevisiae deletion strains, locus YLR258W, strain gsy2, active compounds read low 0.993 | S. cerevisiae deletion strains, locus YLR262C, strain YPT6, active compounds read low 0.99 | S. cerevisiae deletion strains, locus YLR268W, strain sec22, active compounds read low 0.993 | S. cerevisiae deletion strains, locus YLR320W, strain mms22, active compounds read low 0.981 | S. cerevisiae deletion strains, locus YLR330W, strain CHS5, active compounds read low 0.993 | S. cerevisiae deletion strains, locus YLR342W, strain FKS1 (second series), active compounds read low 1.1 | S. cerevisiae deletion strains, locus YLR342W, strain FKS1, active compounds read low 0.98 | S. cerevisiae deletion strains, locus YLR370C, strain arc18, active compounds read low 1.01 | S. cerevisiae deletion strains, locus YLR371W, strain rom2, active compounds read low 0.979 | S. cerevisiae deletion strains, locus YLR384C, strain iki3, active compounds read low 1 | S. cerevisiae deletion strains, locus YLR418C, strain cdc73, active compounds read low 0.931 | S. cerevisiae deletion strains, locus YML016C, strain PPZ1, active compounds read low 1.03 | S. cerevisiae deletion strains, locus YML032C, strain rad52, active compounds read low 0.99 | S. cerevisiae deletion strains, locus YML120C, strain ndi1, active compounds read low 1 | S. cerevisiae deletion strains, locus YML124C, strain tub3, active compounds read low 0.992 | S. cerevisiae deletion strains, locus YMR078C, strain ctf18, active compounds read low 0.981 | S. cerevisiae deletion strains, locus YMR125W, strain sto1, active compounds read low 1.04 | S. cerevisiae deletion strains, locus YMR129W, active compounds read low 1.02 | S. cerevisiae deletion strains, locus YMR205C, strain PFK2, active compounds read low 0.974 | S. cerevisiae deletion strains, locus YMR223W, strain ubp8, active compounds read low 0.995 | S. cerevisiae deletion strains, locus YMR307W, strain GAS1, active compounds read low 1.08 | S. cerevisiae deletion strains, locus YNL067W, strain RPL9B, active compounds read low 0.984 | S. cerevisiae deletion strains, locus YNL071W, strain lat1, active compounds read low 1.02 | S. cerevisiae deletion strains, locus YNL153C, strain GIM3, active compounds read low 1 | S. cerevisiae deletion strains, locus YNL233W, strain BNI4, active compounds read low 0.964 | S. cerevisiae deletion strains, locus YNL248C, strain rpa49, active compounds read low 1.01 | S. cerevisiae deletion strains, locus YNL250W, strain rad50, active compounds read low 0.968 | S. cerevisiae deletion strains, locus YNL271C, strain bni1, active compounds read low 0.964 | S. cerevisiae deletion strains, locus YNL298W, strain CLA4, active compounds read low 0.979 | S. cerevisiae deletion strains, locus YNL307C, strain MCK1, active compounds read low 0.979 | S. cerevisiae deletion strains, locus YNL322C, strain KRE1 (second series), active compounds read low 1.05 | S. cerevisiae deletion strains, locus YNL322C, strain KRE1, active compounds read low 0.998 | S. cerevisiae deletion strains, locus YNR049C, strain mso1, active compounds read low 1.02 | S. cerevisiae deletion strains, locus YNR052C, strain pop2, active compounds read low 0.969 | S. cerevisiae deletion strains, locus YOL006C, strain TOP1, active compounds read low 0.885 | S. cerevisiae deletion strains, locus YOL012C, strain htz1 1.2 | S. cerevisiae deletion strains, locus YOL147C, strain pex11, active compounds read low 0.987 | S. cerevisiae deletion strains, locus YOR001W, strain rrp6, active compounds read low 0.997 | S. cerevisiae deletion strains, locus YOR061W, strain CKA2, active compounds read low 1.03 | S. cerevisiae deletion strains, locus YOR069W, strain VPS5, active compounds read low 1.02 | S. cerevisiae deletion strains, locus YOR070C, strain gyp1, active compounds read low 0.975 | S. cerevisiae deletion strains, locus YOR080W, strain dia2, active compounds read low 1.02 | S. cerevisiae deletion strains, locus YOR083W, strain WHI5, active compounds read low 0.976 | S. cerevisiae deletion strains, locus YOR136W, strain idh2, active compounds read low 0.972 | S. cerevisiae deletion strains, locus YOR144C, strain elg1, active compounds read low 0.999 | S. cerevisiae deletion strains, locus YOR184W, strain ser1, active compounds read low 0.982 | S. cerevisiae deletion strains, locus YOR265W, strain rbl2, active compounds read low 0.984 | S. cerevisiae deletion strains, locus YOR270C, strain vph1, active compounds read low 0.835 | S. cerevisiae deletion strains, locus YOR290C, strain snf2, active compounds read low 0.985 | S. cerevisiae deletion strains, locus YOR316C, strain cot1, active compounds read low 1 | S. cerevisiae deletion strains, locus YPL078C, strain atp4, active compounds read low 1.01 | S. cerevisiae deletion strains, locus YPL106C, strain sse1, active compounds read low 0.893 | S. cerevisiae deletion strains, locus YPL240C, strain hsp82, active compounds read low 1.02 | S. cerevisiae deletion strains, locus YPR119W, strain clb2, active compounds read low 0.999 | S. cerevisiae deletion strains, locus YPR141C, strain kar3, active compounds read low 0.964 | S. cerevisiae deletion strains, locus YPR163C, strain tif3, active compounds read low 0.987 | S. cerevisiae deletion strains, locus YPR167C, strain met16, active compounds read low 0.986 | S. cerevisiae deletion strains, strain wtn01, active compounds read low 0.994 | S. cerevisiae strains, strain wild type, active compounds read low 1.01

From PubChem BioAssay AID1159580 (chemical genetic matrix, 2015)
